Data taken from ChEMBL document CHEMBL3988442, “University of Dundee, Small-Polar-MMV Screening Library” (2021).
For some assays here: Measured potencies and affinities stand elsewhere.

Experiments:
Set-up in all cases: scale not given: direction of the effect not stated beside the values
[1] = target: Protein translocase subunit SecA (Escherichia coli (strain K12)) (UniProt P10408); experiment: Assay to Identify E. coli SecA ATPase Inhibitors; assay type: functional; details: 30 µM
[2] = target: T1, Ubiquitin-activating enzyme e1, putative (Leishmania donovani (strain BPK282A1)) (UniProt E9BSI1); experiment: Leishmania donovani Ubiquitin Activating Enzyme (LdE1); assay type: functional; details: 30 µM
T1 sequence (whole entry): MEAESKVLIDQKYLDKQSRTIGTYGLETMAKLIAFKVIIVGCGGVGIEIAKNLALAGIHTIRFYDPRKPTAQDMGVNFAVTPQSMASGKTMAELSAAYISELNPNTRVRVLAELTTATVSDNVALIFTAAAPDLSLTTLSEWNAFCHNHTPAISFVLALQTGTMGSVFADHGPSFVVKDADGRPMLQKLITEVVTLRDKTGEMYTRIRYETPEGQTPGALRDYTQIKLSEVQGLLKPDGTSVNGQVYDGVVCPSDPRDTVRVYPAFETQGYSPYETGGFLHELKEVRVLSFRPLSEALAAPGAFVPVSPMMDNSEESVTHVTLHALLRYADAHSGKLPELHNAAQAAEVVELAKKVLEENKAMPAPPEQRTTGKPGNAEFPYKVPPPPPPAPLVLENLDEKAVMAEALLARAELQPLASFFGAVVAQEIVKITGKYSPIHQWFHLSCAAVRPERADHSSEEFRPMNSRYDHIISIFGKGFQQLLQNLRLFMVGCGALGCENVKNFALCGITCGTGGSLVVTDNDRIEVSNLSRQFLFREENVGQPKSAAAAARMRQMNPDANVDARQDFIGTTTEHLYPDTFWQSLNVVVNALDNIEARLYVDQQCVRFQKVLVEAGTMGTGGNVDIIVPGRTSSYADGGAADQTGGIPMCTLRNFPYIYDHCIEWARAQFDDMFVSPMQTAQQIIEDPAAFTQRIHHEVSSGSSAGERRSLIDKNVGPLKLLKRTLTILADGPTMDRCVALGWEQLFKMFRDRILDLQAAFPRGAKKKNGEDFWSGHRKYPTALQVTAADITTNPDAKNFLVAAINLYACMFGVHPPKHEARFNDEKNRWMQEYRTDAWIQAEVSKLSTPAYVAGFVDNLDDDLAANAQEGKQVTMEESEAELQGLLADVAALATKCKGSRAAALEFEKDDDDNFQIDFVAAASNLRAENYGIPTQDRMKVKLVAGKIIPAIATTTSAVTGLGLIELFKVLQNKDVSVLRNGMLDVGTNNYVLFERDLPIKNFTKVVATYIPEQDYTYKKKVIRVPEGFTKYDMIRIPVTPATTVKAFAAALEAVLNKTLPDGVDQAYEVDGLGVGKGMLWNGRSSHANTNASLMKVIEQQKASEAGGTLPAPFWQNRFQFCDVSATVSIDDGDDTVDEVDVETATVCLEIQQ

[3] = target: AMP-activated protein kinase, AMPK (Homo sapiens) (UniProt P54646+O43741+P54619+Q9UGJ0+Q9Y478+Q13131+Q9UGI9); experiment: AMP-dependent Kinase enzyme assay. An in vitro enzyme assay that detects ADP turnover that is directly proportional to AMPK activity. This uses naive AMPK that is activated during the assay with MK-8722; assay type: functional; details: 30 µM
[4] = target: Sialic acid-binding Ig-like lectin 9 (Homo sapiens) (UniProt Q9Y336); experiment: Hs-Siglec9 ALPHAscreen SOP 20170721; details: 10 µM
Chain of Sialic acid-binding Ig-like lectin 9 (Homo sapiens) (Q9Y336 whole entry): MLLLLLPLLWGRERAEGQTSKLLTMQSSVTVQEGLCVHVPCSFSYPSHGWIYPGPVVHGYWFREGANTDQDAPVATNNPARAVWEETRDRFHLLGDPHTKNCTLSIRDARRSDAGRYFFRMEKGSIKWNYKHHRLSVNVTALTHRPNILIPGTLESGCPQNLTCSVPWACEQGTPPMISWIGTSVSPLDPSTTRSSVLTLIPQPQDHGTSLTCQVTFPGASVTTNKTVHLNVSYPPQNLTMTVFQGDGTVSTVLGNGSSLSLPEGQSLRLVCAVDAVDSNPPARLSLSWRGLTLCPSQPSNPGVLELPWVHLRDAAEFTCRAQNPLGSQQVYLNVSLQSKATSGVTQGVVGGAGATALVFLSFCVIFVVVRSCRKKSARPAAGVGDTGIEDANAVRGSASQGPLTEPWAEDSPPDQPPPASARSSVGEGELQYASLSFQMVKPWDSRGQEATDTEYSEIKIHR

Trypanosoma cruzi = experiment: Trypanosoma cruzi phosphomannomutase and mannose-1-phosphate guanylyltransferase assay; assay type: functional; details: 10 µM
[5] = target: T2, Arginase-2, mitochondrial (Homo sapiens) (UniProt P78540); experiment: in vitro enzyme assay to detect the production of urea directly proportional to the activity of Arginase II; assay type: functional; details: 33.3 µM; note: in the data most compounds retested in dose-response had high values
T2 sequence (whole entry): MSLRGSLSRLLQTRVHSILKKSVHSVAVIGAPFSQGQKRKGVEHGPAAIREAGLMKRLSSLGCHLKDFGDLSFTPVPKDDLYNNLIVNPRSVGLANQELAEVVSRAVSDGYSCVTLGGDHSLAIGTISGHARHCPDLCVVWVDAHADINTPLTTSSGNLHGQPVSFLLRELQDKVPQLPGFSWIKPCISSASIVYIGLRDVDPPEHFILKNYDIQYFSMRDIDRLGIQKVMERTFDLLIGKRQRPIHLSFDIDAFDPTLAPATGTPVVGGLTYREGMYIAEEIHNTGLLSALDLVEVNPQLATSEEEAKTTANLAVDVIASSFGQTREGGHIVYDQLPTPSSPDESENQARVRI

[6] = target: T3, Proteasome subunit beta (Trypanosoma cruzi) (UniProt O96673); experiment: Trypanosoma cruzi proteasome chymotrypsin-like activity (TcProtChymo) assay.; note: in the data most compounds retested in dose-response had high values; assay type: functional; details: 9.37 µM
T3 sequence (whole entry): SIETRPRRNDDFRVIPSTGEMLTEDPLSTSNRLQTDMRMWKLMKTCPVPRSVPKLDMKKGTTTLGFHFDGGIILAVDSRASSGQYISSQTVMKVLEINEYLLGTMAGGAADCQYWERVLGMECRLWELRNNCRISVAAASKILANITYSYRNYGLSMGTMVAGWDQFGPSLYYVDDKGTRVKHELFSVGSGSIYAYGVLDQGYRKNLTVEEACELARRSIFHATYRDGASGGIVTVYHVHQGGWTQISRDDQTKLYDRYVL

Homo sapiens = organism: Homo sapiens; experiment: To identify inhibition of the IFN signalling (Jak-Stat) pathway via expression of an eGFP reporter gene under the control of an IFN-stimulated response element (ISRE) containing MxA promoter.; assay type: functional; details: 30 µM
[7] = target: T4, Tyrosyl-tRNA synthetase, putative (Trypanosoma cruzi (strain CL Brener)) (UniProt Q4DSP6); experiment: Trypanosoma cruzi tyrosyl tRNA synthetase (TcYRS) _High Tyrosine SOP; assay type: functional; details: 30 µM; note: in the data most compounds retested in dose-response had high values
T4 sequence (whole entry): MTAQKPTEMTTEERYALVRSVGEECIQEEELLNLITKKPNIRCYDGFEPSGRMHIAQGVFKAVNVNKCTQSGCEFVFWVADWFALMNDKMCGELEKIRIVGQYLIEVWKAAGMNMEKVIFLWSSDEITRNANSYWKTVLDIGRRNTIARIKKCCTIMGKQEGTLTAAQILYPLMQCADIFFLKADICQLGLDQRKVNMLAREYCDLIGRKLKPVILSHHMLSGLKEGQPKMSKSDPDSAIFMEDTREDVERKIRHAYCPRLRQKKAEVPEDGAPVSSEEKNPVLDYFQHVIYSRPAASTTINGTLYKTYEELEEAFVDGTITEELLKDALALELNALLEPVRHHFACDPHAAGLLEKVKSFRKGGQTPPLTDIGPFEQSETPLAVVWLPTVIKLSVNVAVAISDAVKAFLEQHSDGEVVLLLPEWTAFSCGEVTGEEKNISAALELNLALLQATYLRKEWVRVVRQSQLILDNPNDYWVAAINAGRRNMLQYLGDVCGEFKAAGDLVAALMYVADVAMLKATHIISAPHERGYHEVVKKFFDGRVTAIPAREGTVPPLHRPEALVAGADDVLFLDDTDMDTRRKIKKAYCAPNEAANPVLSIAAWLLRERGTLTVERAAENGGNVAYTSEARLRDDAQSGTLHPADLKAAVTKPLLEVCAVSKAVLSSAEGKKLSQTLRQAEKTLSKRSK

[8] = target: T4, Tyrosyl-tRNA synthetase, putative (Trypanosoma cruzi (strain CL Brener)); experiment: Trypanosoma cruzi tyrosyl tRNA synthetase (TcYRS) SOP; assay type: functional; details: 30 µM
[9] = target: Chromo domain-containing protein 1 (Saccharomyces cerevisiae (strain ATCC 204508 / S288c) (Baker's yeast)) (UniProt P32657); experiment: ScCHD-1 Enzyme Inhibition Assay; assay type: functional; details: 30 µM; note: in the data most compounds retested in dose-response had high values
Chain of Chromo domain-containing protein 1 (Saccharomyces cerevisiae (strain ATCC 204508 / S288c) (Baker's yeast)) (P32657 whole entry, the tested form may be a part): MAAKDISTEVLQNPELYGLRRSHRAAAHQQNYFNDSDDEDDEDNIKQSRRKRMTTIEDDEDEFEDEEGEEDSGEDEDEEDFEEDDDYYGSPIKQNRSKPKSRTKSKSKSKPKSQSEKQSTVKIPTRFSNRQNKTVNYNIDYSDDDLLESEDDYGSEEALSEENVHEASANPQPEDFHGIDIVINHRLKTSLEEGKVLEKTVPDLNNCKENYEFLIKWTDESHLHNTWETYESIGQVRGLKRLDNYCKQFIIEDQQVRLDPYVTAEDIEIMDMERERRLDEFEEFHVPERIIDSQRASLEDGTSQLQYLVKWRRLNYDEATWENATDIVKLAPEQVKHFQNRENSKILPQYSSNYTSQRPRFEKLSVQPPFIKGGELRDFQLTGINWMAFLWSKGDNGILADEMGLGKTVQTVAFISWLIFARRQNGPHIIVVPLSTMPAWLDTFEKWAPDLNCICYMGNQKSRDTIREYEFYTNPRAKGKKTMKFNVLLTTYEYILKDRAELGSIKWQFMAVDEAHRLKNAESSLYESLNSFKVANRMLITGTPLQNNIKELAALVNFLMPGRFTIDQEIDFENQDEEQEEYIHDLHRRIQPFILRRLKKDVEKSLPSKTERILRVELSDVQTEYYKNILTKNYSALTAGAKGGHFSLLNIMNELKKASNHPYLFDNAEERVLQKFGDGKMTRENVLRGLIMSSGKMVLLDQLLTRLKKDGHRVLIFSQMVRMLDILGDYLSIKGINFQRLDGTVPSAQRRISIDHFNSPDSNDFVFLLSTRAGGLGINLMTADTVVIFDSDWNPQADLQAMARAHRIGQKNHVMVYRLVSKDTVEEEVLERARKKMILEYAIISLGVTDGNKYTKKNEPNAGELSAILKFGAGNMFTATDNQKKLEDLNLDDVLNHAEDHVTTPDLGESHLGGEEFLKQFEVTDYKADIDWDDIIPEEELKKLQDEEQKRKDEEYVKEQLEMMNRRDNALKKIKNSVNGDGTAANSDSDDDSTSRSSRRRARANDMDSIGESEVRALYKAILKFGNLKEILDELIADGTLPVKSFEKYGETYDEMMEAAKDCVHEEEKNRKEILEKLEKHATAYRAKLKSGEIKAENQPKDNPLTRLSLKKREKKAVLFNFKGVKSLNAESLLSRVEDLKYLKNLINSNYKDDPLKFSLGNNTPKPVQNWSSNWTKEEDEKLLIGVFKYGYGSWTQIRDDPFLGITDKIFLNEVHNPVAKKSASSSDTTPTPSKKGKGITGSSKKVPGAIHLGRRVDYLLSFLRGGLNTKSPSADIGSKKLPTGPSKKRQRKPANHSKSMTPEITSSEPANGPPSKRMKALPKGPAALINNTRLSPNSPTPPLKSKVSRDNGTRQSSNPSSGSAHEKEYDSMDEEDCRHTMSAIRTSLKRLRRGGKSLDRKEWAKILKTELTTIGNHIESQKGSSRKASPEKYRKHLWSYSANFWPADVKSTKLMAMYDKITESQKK

Chain of Protein translocase subunit SecA (Escherichia coli (strain K12)) (P10408 whole entry): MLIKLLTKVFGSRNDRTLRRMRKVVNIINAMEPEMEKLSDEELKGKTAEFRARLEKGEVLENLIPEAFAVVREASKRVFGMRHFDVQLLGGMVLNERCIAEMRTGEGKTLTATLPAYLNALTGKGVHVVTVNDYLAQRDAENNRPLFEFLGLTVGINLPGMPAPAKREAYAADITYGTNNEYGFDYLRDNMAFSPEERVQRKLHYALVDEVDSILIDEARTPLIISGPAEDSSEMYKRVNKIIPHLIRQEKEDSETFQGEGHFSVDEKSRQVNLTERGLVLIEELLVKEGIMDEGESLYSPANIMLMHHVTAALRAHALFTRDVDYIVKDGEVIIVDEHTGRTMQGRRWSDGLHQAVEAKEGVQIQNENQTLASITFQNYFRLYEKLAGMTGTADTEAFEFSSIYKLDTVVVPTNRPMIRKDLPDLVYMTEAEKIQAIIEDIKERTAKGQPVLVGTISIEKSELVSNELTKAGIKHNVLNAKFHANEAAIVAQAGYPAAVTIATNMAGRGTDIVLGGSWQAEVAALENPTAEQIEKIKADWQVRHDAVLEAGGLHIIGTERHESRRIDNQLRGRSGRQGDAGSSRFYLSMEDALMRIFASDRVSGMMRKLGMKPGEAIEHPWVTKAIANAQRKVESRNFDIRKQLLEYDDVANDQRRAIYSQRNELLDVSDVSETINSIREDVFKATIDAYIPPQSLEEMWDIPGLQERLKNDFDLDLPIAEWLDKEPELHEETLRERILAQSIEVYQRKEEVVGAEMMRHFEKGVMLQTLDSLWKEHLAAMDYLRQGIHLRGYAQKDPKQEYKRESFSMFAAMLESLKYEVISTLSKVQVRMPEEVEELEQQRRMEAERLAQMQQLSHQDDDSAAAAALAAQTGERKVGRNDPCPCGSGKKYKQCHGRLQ

Structure (SMILES)	Percent Effect [1]	Percent Effect [2]	Percent Effect [3]	Percent Effect [4]	Percent Effect (Trypanosoma cruzi)	Percent Effect [5]	Percent Effect [6]	Percent Effect (Homo sapiens)	Percent Effect [7]	Percent Effect [8]	Percent Effect [9]
Cc1cnn(CCNCC(=O)NCc2ccccc2)c1	-0.968%	5.26%	-2.33%	11.4%	2.15%	-4.68%	0.0846%	-25%	6.4%	6.17%	4.48%
CC(CN1CCOCC1)NCc1nncn1C1CCCCC1 (configuration not stated)	-2.55%	1.39%	-4.5%	-12%	-5.54%	3.09%	9.65%	-2.46%	6.32%	5.13%	-1.99%
Cc1cnn(CC2CCCN2C(=O)c2nccc3ccccc23)c1 (configuration not stated)	-3.25%	13%	4.54%	3.78%	-0.49%	-1.05%	6.39%	10.7%	0%	11.8%	-15.9%
CC(NC(=O)c1cc(-c2cccc(Cl)c2)no1)C(=O)N1CCCC1 (configuration not stated)	-2.69%	0%	16.6%	-3.21%	-5.16%	-2.37%	7.19%	-1.32%	2.13%	0%	-4.18%
c1nc(N2CCCCC2Cn2cncn2)c2ccsc2n1 (configuration not stated)	-6.19%	16%	-6.98%	35.1%	11.6%	25.5%	9.59%	16.8%	3.83%	13.6%	-9.92%
Cc1cc2nc(SCC(=O)N3CCCC3)n(-c3ccccc3)c(=O)c2[nH]1	-2.59%	2.63%	7.28%	-3.44%	-3.02%	9.47%	19.6%	-5.99%	6.38%	2.6%	-5.49%
O=C(c1nc(-c2ccc3cc[nH]c3c2)no1)N1CCCC1	-4.98%	-12%	2.17%	2.62%	5.11%	-3.7%	11.7%	-6.53%	0%	-2.56%	-3.18%
Cc1ccc(NC2CCN(C(=O)c3ccsc3)CC2)nn1	-9.11%	10.4%	-1.87%	1.46%	-6.37%	-1.07%	5.57%	30%	6.8%	9.76%	-2%
Cc1nc(C)n(CC2CCCN(c3ncnc4ccsc34)C2)n1 (configuration not stated)	-0.224%	10.8%	4.37%	-5.33%	-7.08%	1.2%	14.2%	73.4%	6.4%	16.1%	-6.75%
CN(C)C(=O)c1ccc2c(c1)N(C)C(CC(=O)NCc1ccno1)CO2 (configuration not stated)	-0.872%	6.94%	-9.68%	0.254%	1.85%	15%	20.7%	18.1%	7.37%	10.3%	-2.72%
Cc1cnn(CCC(=O)N2CCC(Nc3cccnn3)CC2)c1	-6.66%	5.41%	1.21%	3.62%	-5%	-2%	-3.6%	16.4%	0.493%	-8.64%	2.32%
Cc1nc(C)c(C(=O)NCCNC(=O)Cc2cccc(F)c2)s1	-3.25%	16.2%	-2.81%	1.34%	0.464%	0.924%	17.8%	17.9%	9.9%	18.3%	-4.49%
Cn1cnc(S(=O)(=O)N2CCN(Cc3ccco3)CC2)c1Cl	-3.16%	4.17%	-1.11%	4.71%	0.291%	0%	4.74%	8.03%	-17.9%	5.13%	-0.35%
Cc1ccc(CN2CCOC3(COCCN(CCN(C)C)C3)C2)o1 (configuration not stated)	-3.53%	5.33%	9.65%	0.443%	1.18%	-0.699%	14%	3.66%	8.51%	19.2%	-3.31%
CN(C)C(=O)COCc1cncc2c1CCN(Cc1cnn(C)c1)C2	-4.54%	10.4%	1.37%	20%	0.0983%	-6.9%	11.8%	10.6%	3.23%	8.64%	-2.53%
Cc1ccc(C(=O)N2CCCC(NC(=O)C(C)C)C2)c(O)c1 (configuration not stated)	-4.49%	16.2%	-12.8%	11.8%	3.87%	-4.41%	11.9%	6.82%	8.37%	25.9%	-10.5%
CNC(=O)c1cnc(/C=C/c2cc(OC)cc(OC)c2)s1	-6.6%	-5.41%	-2.31%	7.75%	-6.25%	0.417%	21.4%	18.1%	1.98%	-6.1%	-3.49%
CN1CC(C(=O)NC(C)(C)C)CC1=O (configuration not stated)	-3.04%	-5.48%	-0.441%	-0.584%	-0.595%	-3.59%	3%	-7.57%	2.08%	8.64%	6.01%
CN(CCc1ccccc1)C1CCCN(Cc2nccn2C)C1 (configuration not stated)	-4.99%	-39%	-1.69%	5.27%	8.36%	0%	9.48%	-25.8%	6.45%	6.17%	-8.68%
O=C(N1CCOCC1)[C@@]12CCO[C@@H]1CCN(CC1CCCCC1)C2	-4.88%	-1.33%	2.35%	-2.81%	-5.3%	-10%	7.58%	12.3%	-3.17%	-10.3%	-2.92%
CCc1noc(C(C)N2CCN(c3ccc(C#N)cn3)CC2)n1 (configuration not stated)	-5.24%	10.5%	4.88%	-4.78%	-4.58%	-1.18%	14.9%	17.9%	4.25%	5.2%	-5.13%
Cc1cnc(NC(=O)c2ccc(-n3ncc(C#N)c3N)cc2)s1	-5.51%	7.59%	14.4%	4.78%	-6.33%	-4.18%	5.49%	29%	11.3%	24.1%	-2.52%
